# Compounds with a hit are over-represented: about 2.4% of the library has one in this group of screens.
# M1 ag – human M1 muscarinic receptor agonism; P11229; CHO-K1 hM1, Fluo-8 calcium fluorescence, agonist mode; 0% DMSO, 100% acetylcholine EC100; activation, % at 3 µM; 360,000 tested, 0.33% active; AID 588814;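 active means activation above the run's mean compound activation plus 3 SD, cut at about 16% in these data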;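 further: peak over basal fluorescence ratio within a 140 s kinetic read after compound addition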
# Target sequence (P11229 whole entry, looked up): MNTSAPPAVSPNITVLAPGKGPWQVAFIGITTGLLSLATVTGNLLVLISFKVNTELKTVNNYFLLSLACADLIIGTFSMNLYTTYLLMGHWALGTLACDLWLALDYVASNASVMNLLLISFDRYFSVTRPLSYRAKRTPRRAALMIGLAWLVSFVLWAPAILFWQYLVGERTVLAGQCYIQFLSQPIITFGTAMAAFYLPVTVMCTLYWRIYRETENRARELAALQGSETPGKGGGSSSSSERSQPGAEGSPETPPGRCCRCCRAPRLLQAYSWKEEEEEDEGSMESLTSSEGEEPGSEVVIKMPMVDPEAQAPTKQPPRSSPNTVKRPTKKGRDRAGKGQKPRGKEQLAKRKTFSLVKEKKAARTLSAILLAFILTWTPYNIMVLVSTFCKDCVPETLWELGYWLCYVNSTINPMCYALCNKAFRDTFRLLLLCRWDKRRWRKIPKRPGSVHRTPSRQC
# M1 ag parental – counter-screen for M1 agonists: effect in parental CHO-K1 cells. 360,000 tested, 0.48% active. Fluo-8 calcium fluorescence; scaled to maximal ATP response, vehicle zero. AID 602248. activation, % at 3 µM; in the data active means activation above about 15%;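 further: untransfected CHO-K1 host cells lacking M1 receptor as counterscreen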
# CHRM1 antagonist – human CHRM1 antagonism; P11229; CHO-K1 hM1, Fluo-8 calcium fluorescence, ACh EC80 antagonist; inhibition, % at 3 µM; 360,000 tested, 1.3% active;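 active means percent inhibition above its own plate's cutoff, namely the mean of that plate's compound wells plus 3 SD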;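 further: peak over basal fluorescence ratio during 140 s after agonist addition; 0% = ACh EC80 plus DMSO and 100% = DMSO alone without agonist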
# M1 PAM parental – nonselective activator or artifact in parental CHO-K1 calcium assay; ATP EC20, Fluo-8 calcium fluorescence; 0% at ATP EC20, 100% at ATP max; activation, % at 3 µM; 360,000 tested, 0.02% active;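 active means activation above the run cutoff, the mean activation of all test compounds plus 3 SD, cut at about 40% in these data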;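 further: peak over basal fluorescence ratio in a 140 s read after ATP addition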
# CHO-K1 Ca antag – M1 antagonist counterscreen hit in parental CHO-K1 cells; 360,000 tested, 0.6% active; inhibition, % at 3 µM; ATP-induced calcium, Fluo-8 fluorescence;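 active means inhibition above a per-plate cutoff, the plate's mean sample inhibition plus 3 SD, cut at about 24% in these data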;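 further: 0% = DMSO plus EC80 ATP and 100% = DMSO alone without ATP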
# CHRM1 PAM – positive allosteric modulators of human M1 muscarinic receptor; AID 588819; 360,000 tested, 0.088% active; CHO-K1 hM1, Fluo-8 calcium fluorescence, ACh EC20; 0% = ACh EC20, 100% = maximal ACh; activation, % at 3 µM; in the data active means activation above about 19%, passing the limit was not always enough
# * hit, by the source's call.
SMILES,M1 ag,M1 ag parental,CHRM1 antagonist,M1 PAM parental,CHO-K1 Ca antag,CHRM1 PAM
OCc1cnc[nH]1,-0.2,-0.5,-25.6,-6.7,36.2*,-0.6
O=C(NC12CC3CC(CC(C3)C1)C2)OC1CN2CCC1CC2 (configuration not stated),-8.0,0.8,-1.6,26.6,-12.6,-5.2
CCN(CC)c1ccc(/C=C2\C(=O)NC(=S)N(C)C2=O)o1,14.1,19.0*,1.6,5.0,0.6,-2.4
CN1CCc2c(c(N3CCCCC3)nc3n[nH]c(N)c23)C1,-6.7,0.2,-2.2,18.0,-17.0,4.1
CNC(=O)OCc1n(C)cc[n+]1C,-9.5,0.0,-6.8,25.4,2.0,3.0
COC(=O)C1=C(c2c(C)noc2C)C[C@@H]2CC[C@H]1N2C(=O)NCCOc1ccccc1,-4.6,-0.2,-11.2,6.0,-3.4,10.3
O=C1NC(=S)NC(=O)C1=Cc1cccc2cc3ccccc3cc12,-5.3,-0.5,-14.3,0.7,-5.5,11.6
COC(=O)C1=C(c2ccc(OCc3ccccc3)cc2)C[C@@H]2CC[C@H]1N2C,-10.2,2.3,33.7*,20.7,-10.8,-28.3
CS(=O)(=O)CCN1CC2CCCC(C2)C1,-6.7,-0.1,-1.0,-17.6,-7.7,-2.1
CCS(=O)(=O)CCSP(=O)(OC)OC,-1.4,0.7,-14.1,17.2,-11.3,8.7
COc1ccccc1OCC#CCN1CCCC1,-6.9,1.8,90.3*,10.5,1.7,-21.8
C[N+](C)(C)Cc1ccccc1,75.6*,0.7,55.6,-2.5,2.2,-29.3
CCN(CC)C1=NC(=[N+](CC)CC)c2ccccc21,-7.6,0.8,1.3,14.2,-10.7,-2.2
C[n+]1c(-c2ccccc2)cc(CCCCc2cc(-c3ccccc3)[n+](C)c(-c3ccccc3)c2)cc1-c1ccccc1,-4.9,-0.3,54.6*,-0.9,-5.5,-19.0
N/C(=N\[N+](=O)[O-])N1CCN(C(=O)Oc2ccccc2)CC1,-0.9,0.8,2.3,11.1,4.5,3.0
CCCCCc1nc2c(c(=O)c3ccccc3n2C)c(=O)n1C1CCCCCC1,7.1,20.9*,0.7,24.0,-10.5,-10.1
CCC1=CCN(CCc2c(C)[nH]c3ccccc23)CC1,-12.2,0.1,1.1,-7.6,1.1,-5.5
COc1ccc(OC(=O)N(C)C[C@@H]2OCc3ccccc3-c3c(n(C)c4ccccc34)C(=O)N([C@H](C)CO)C[C@@H]2C)cc1,-3.2,0.2,-10.4,-8.2,9.5,5.9
CCn1ccnc1CN1CCCC(C(=O)c2cc(C)c(OC)c(C)c2)C1 (configuration not stated),-6.3,1.9,37.6*,-4.3,-2.0,-20.0
Clc1ccc2c(c1)C(c1ccccc1Cl)=NCc1nnc(N3CCN(CCOc4ccccc4)CC3)n1-2,1.0,11.1,-0.9,64.0*,-15.4,10.5
Cc1ccc2c(c1)N(C(C)C(=O)N1CCC3(CC1)OCCO3)C(=O)CO2 (configuration not stated),-4.1,0.4,-9.8,-0.7,-9.5,4.1
Cc1ccc(CC(=O)N2CCN(Cc3ccccc3)CC2)cc1,-11.2,1.2,-9.6,16.7,-12.6,6.8
C[N+](C)(C)CC#CCN1CCCC1=O,120.5*,1.7,89.0*,7.2,16.2,-12.3
Cc1ccc2c(c1)C1CN(C)CCC1N2C(=O)c1cccs1 (configuration not stated),-6.7,0.5,-12.5,17.0,-2.3,4.9
CC(C)Nc1ccc(Nc2ccccc2)cc1,-8.0,0.2,53.3*,1.9,2.6,-24.7
Clc1ccc(CCNCc2ccncc2)c(Cl)c1,-0.1,16.2*,-17.5,-0.4,-1.6,9.8
O=C(CCc1ccccc1)N1Cc2cc(N3CCCCC3)ccc2-n2nncc2C1,-10.4,1.8,9.7,11.6,6.8,-10.5
CC(=O)N1CCN(Cc2ccc(Cl)nc2)CC1,-2.7,0.8,-2.3,9.3,-5.8,28.4*
